Changes are numbered by the printed parent chain; changes in the protein carry UniProt numbers. The full ranking holds about 16,000 sequences; the median of “ka relative to ugcaugu” is about 0.0091, and the highest 2% start at about 0.032. The sample as a whole holds a higher share of the highest values than the screen did.

The labels stand for the following.
T1: RBFOX1 RRM (Homo sapiens, UniProt Q9NWB1 109-208)
T1 sequence: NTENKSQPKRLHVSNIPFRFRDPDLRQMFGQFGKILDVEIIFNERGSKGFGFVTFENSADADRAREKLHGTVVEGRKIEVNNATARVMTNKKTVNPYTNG

B1: GUAUACA (DNA:RNA)
RNA: GGGAGACCGGAAUUCAGAUUGUCCGUAUACAUUAAAUCCCGUCGUAGCCACCA
DNA 1: CAATCTGAATTCCGGTCTCCC
DNA 2: TGGTGGCTACGACGGGATT
B2: GUUGCGA (DNA:RNA)
RNA: B1 RNA with A27U, U28G, A29C, C30G
DNA 1: CAATCTGAATTCCGGTCTCCC
DNA 2: TGGTGGCTACGACGGGATT
B3: AUCUGUA (DNA:RNA)
RNA: B1 RNA with G25A, A27C, A29G, C30U
DNA 1: CAATCTGAATTCCGGTCTCCC
DNA 2: TGGTGGCTACGACGGGATT
B4: ACGGGUC (DNA:RNA)
RNA: GGGAGACCGGAAUUCAGAUUGUCCACGGGUCUUAAAUCCCGUCGUAGCCACCA
DNA 1: CAATCTGAATTCCGGTCTCCC
DNA 2: TGGTGGCTACGACGGGATT
B5: UGUGAUC (DNA:RNA)
RNA: B4 RNA with A25U, C26G, G27U, G29A
DNA 1: CAATCTGAATTCCGGTCTCCC
DNA 2: TGGTGGCTACGACGGGATT
B6: CCAGUCU (DNA:RNA)
RNA: B4 RNA with A25C, G27A, G29U, U30C, C31U
DNA 1: CAATCTGAATTCCGGTCTCCC
DNA 2: TGGTGGCTACGACGGGATT
B7: UCAGGUC (DNA:RNA)
RNA: B4 RNA with A25U, G27A
DNA 1: CAATCTGAATTCCGGTCTCCC
DNA 2: TGGTGGCTACGACGGGATT
B8: GGAAAAU (DNA:RNA)
RNA: B1 RNA with U26G, U28A, C30A, A31U
DNA 1: CAATCTGAATTCCGGTCTCCC
DNA 2: TGGTGGCTACGACGGGATT
B9: CUAUCGG (DNA:RNA)
RNA: B1 RNA with G25C, A29C, C30G, A31G
DNA 1: CAATCTGAATTCCGGTCTCCC
DNA 2: TGGTGGCTACGACGGGATT
B10: CAUAACG (DNA:RNA)
RNA: B1 RNA with G25C, U26A, A27U, U28A, A31G
DNA 1: CAATCTGAATTCCGGTCTCCC
DNA 2: TGGTGGCTACGACGGGATT
B11: UGUGGGC (DNA:RNA)
RNA: B4 RNA with A25U, C26G, G27U, U30G
DNA 1: CAATCTGAATTCCGGTCTCCC
DNA 2: TGGTGGCTACGACGGGATT
B12: UGGGGGC (DNA:RNA)
RNA: B4 RNA with A25U, C26G, U30G
DNA 1: CAATCTGAATTCCGGTCTCCC
DNA 2: TGGTGGCTACGACGGGATT
B13: UGGGCUG (DNA:RNA)
RNA: B4 RNA with A25U, C26G, G29C, C31G
DNA 1: CAATCTGAATTCCGGTCTCCC
DNA 2: TGGTGGCTACGACGGGATT
B14: CACUUGC (DNA:RNA)
RNA: B4 RNA with A25C, C26A, G27C, G28U, G29U, U30G
DNA 1: CAATCTGAATTCCGGTCTCCC
DNA 2: TGGTGGCTACGACGGGATT
B15: ACAUGCG (DNA:RNA)
RNA: B4 RNA with G27A, G28U, U30C, C31G
DNA 1: CAATCTGAATTCCGGTCTCCC
DNA 2: TGGTGGCTACGACGGGATT
B16: GUAUGCA (DNA:RNA)
RNA: B1 RNA with A29G
DNA 1: CAATCTGAATTCCGGTCTCCC
DNA 2: TGGTGGCTACGACGGGATT
B17: GGAUGCG (DNA:RNA)
RNA: B1 RNA with U26G, A29G, A31G
DNA 1: CAATCTGAATTCCGGTCTCCC
DNA 2: TGGTGGCTACGACGGGATT
B18: CGAUGCC (DNA:RNA)
RNA: B1 RNA with G25C, U26G, A29G, A31C
DNA 1: CAATCTGAATTCCGGTCTCCC
DNA 2: TGGTGGCTACGACGGGATT
B19: GGAUGCC (DNA:RNA)
RNA: B1 RNA with U26G, A29G, A31C
DNA 1: CAATCTGAATTCCGGTCTCCC
DNA 2: TGGTGGCTACGACGGGATT
B20: AUAUGCA (DNA:RNA)
RNA: B1 RNA with G25A, A29G
DNA 1: CAATCTGAATTCCGGTCTCCC
DNA 2: TGGTGGCTACGACGGGATT
B21: GUAUGCC (DNA:RNA)
RNA: B1 RNA with A29G, A31C
DNA 1: CAATCTGAATTCCGGTCTCCC
DNA 2: TGGTGGCTACGACGGGATT
B22: CCAUGCC (DNA:RNA)
RNA: B4 RNA with A25C, G27A, G28U, U30C
DNA 1: CAATCTGAATTCCGGTCTCCC
DNA 2: TGGTGGCTACGACGGGATT
B23: GCAUGCG (DNA:RNA)
RNA: B1 RNA with U26C, A29G, A31G
DNA 1: CAATCTGAATTCCGGTCTCCC
DNA 2: TGGTGGCTACGACGGGATT
B24: GGAUGCA (DNA:RNA)
RNA: B1 RNA with U26G, A29G
DNA 1: CAATCTGAATTCCGGTCTCCC
DNA 2: TGGTGGCTACGACGGGATT
B25: GCAUCCC (DNA:RNA)
RNA: B1 RNA with U26C, A29C, A31C
DNA 1: CAATCTGAATTCCGGTCTCCC
DNA 2: TGGTGGCTACGACGGGATT
B26: GCAUGCC (DNA:RNA)
RNA: B1 RNA with U26C, A29G, A31C
DNA 1: CAATCTGAATTCCGGTCTCCC
DNA 2: TGGTGGCTACGACGGGATT
B27: AGGAUUU (DNA:RNA)
RNA: B4 RNA with C26G, G28A, G29U, C31U
DNA 1: CAATCTGAATTCCGGTCTCCC
DNA 2: TGGTGGCTACGACGGGATT
B28: CUUUGGG (DNA:RNA)
RNA: B1 RNA with G25C, A27U, A29G, C30G, A31G
DNA 1: CAATCTGAATTCCGGTCTCCC
DNA 2: TGGTGGCTACGACGGGATT
B29: GAACCCA (DNA:RNA)
RNA: B1 RNA with U26A, U28C, A29C
DNA 1: CAATCTGAATTCCGGTCTCCC
DNA 2: TGGTGGCTACGACGGGATT
B30: UUAGAUC (DNA:RNA)
RNA: B4 RNA with A25U, C26U, G27A, G29A
DNA 1: CAATCTGAATTCCGGTCTCCC
DNA 2: TGGTGGCTACGACGGGATT
B31: GGCGUGC (DNA:RNA)
RNA: B4 RNA with A25G, C26G, G27C, G29U, U30G
DNA 1: CAATCTGAATTCCGGTCTCCC
DNA 2: TGGTGGCTACGACGGGATT

The target of this assay is T1, RBFOX1 RRM. In words: EMSA; HiTS-Eq, 1 nM pool, 10 min; buffer printed only for the single-RNA assays: 10 mM Tris pH 7.5, 150 mM NaCl, 3.4 mM EDTA, 0.001% NP-40, 30 C. The following applies: tags: His6 N-terminal (pET28a); label: 5' 32P. The gist of the method: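 Purified RbFox RRM, wild type or mutant, was incubated for 10 min in 50 µL with 1 nM of a 5′-radiolabelled RNA pool carrying 7 randomized nucleotides, whose flanks were annealed to DNA oligonucleotides, over a series of increasing protein concentrations. Unbound RNA was resolved on 8% native PAGE, cut out, reverse-transcribed, barcoded by PCR and sequenced on an Illumina HiSeq 2500. Relative association constants were derived from changes in read counts for each RNA species versus the control reaction and normalised to the cognate motif.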
Regarding B1, the binding signal is 0.00201 KA relative to UGCAUGU.
Take B2: the binding signal is 0.0206 KA relative to UGCAUGU.
Consider B3, for which the binding signal is 0.00557 KA relative to UGCAUGU.
Then B4, with 0.0159 KA relative to UGCAUGU.
Next, B5: 0.0227 KA relative to UGCAUGU; B6: 0.00457 KA relative to UGCAUGU; B7: 0.0155 KA relative to UGCAUGU.
Then B8, with 0.00757 KA relative to UGCAUGU; and B9, with 0.00622 KA relative to UGCAUGU.
On to B10, for which the binding signal was 0.00316 KA relative to UGCAUGU.
Regarding B11, the binding signal was 0.0102 KA relative to UGCAUGU.
Then B12, with 0.014 KA relative to UGCAUGU; and B13, with 0.039 KA relative to UGCAUGU.
Turning to B14, the binding signal was 0.00965 KA relative to UGCAUGU.
Take B15: the binding signal is 0.00768 KA relative to UGCAUGU.
Regarding B16, the binding signal was 0.0319 KA relative to UGCAUGU.
Then B17, with 0.0222 KA relative to UGCAUGU; and B18, with 0.012 KA relative to UGCAUGU; and B19, with 0.0339 KA relative to UGCAUGU.
As for B20, the binding signal is 0.0145 KA relative to UGCAUGU.
Next, B21: 0.0139 KA relative to UGCAUGU; B22: 0.00772 KA relative to UGCAUGU.
Then B23, with 0.916 KA relative to UGCAUGU; and B24, with 0.0274 KA relative to UGCAUGU.
Next, B25: 0.0182 KA relative to UGCAUGU.
With B26, the binding signal is 0.829 KA relative to UGCAUGU.
For B27, the binding signal is 0.0177 KA relative to UGCAUGU.
Next, B28: 0.00295 KA relative to UGCAUGU.
For the molecule B29, the binding signal is 0.00229 KA relative to UGCAUGU.
B30: the binding signal was 0.0111 KA relative to UGCAUGU.
Then B31, with 0.0292 KA relative to UGCAUGU.

The values are drawn from PMC9911399, “Two distinct binding modes provide the RNA-binding protein RbFox with extraordinary sequence specificity”.
